# Screens deposited in PubChem by National Center for Advancing Translational Sciences (NCATS).
# Shown are actives, neighbours in structure and some others; about 11% of the full set was active somewhere.
# PNC assembly inh = inhibitors of perinucleolar compartment assembly. activity change (PNC), negative = inhibition, % at 10 µM. AID 2417. PC3M PTB-GFP, PNC prevalence imaging, 16 h; stronger effect = lower value. hit rate 3.1% among 140,000;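 active means readout at or below -70, meaning at least 70% loss of cells showing the perinucleolar compartment, a nuclear body marking cancer cells; inconclusive means readout between -30 and a set limit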;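 further: plate controls were DMSO wells for no effect and camptothecin positive control wells for full effect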
#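 Read-out is percentage of cells bearing a perinucleolar compartment, from automated 20x imaging of fixed, Hoechst-stained PC3M PTB-GFP cells. Cells were seeded 4 h, then exposed 16 h to compound (23 nl of library stock) in duplicate plates.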
# HTT aggregate = reduces HttQ103-GFP aggregates in PC12 cells; PC12 HttQ103-GFP aggregates, Acumen cytometry, 40 h; Potency, µM (doses to about 46.1 µM), without a hit: at the top dose activity change, negative = inhibition, actives largely listed as inhibitors; hit rate 1.1% among 220,000; further: potency means the concentration at half of the fitted maximal effect; on the % scale 0 is the no-effect control and ±100 the full control effect; nearly all actives have a fitted effect of over 60% in size
#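 PC12 cells stably carrying ecdysone-inducible HTT exon 1 Q103–GFP were induced with tebufenozide (100 nM final) and treated with library compounds in titration. GFP aggregates in lysates were counted by laser scanning cytometry.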
# GoLoco inh red = RGS12 GoLoco-Gai1 interaction inhibition. Potency, µM (series often up to 61.6 µM), without a hit: at the top dose activity, negative = inhibition, actives largely listed as inhibitors. AID 880. hit rate 0.44% among 230,000. Gai1:RGS12 GoLoco peptide FP, rhodamine, 10 min. P63096; active means well fitted inhibition curve with a large enough effect, not every such curve was filed as active; inactive means no such curve, though single readings can be large or run the other way; further: potency means the concentration at half of the fitted maximal effect; on the % scale 0 is the no-effect control and ±100 the full control effect; nearly all actives have a fitted effect of over 30% in size
# Target sequence (P63096 whole entry, looked up): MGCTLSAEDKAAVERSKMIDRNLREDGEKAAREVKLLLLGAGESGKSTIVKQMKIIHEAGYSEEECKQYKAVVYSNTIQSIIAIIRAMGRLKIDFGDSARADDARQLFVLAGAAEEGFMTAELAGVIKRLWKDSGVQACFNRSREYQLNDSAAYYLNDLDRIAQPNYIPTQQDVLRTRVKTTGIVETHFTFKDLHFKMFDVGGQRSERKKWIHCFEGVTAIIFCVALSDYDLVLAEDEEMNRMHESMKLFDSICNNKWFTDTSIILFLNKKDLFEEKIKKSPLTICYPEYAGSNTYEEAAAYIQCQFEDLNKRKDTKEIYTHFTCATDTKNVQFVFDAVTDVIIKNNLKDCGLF
# ALDH1A1 block = inhibitors of human aldehyde dehydrogenase 1A1; P00352; Purified ALDH1A1, NADH fluorescence, propionaldehyde substrate; Potency, µM (top dose mostly 75.3 µM), inactives show top-dose activity, negative = inhibition, most hits filed as inhibitors; hit rate 7.3% among 220,000; active means well fitted inhibition curve with a large enough effect, not every such curve was filed as active; inconclusive means small, poorly fitted or top-dose-only effect, or another doubt; inactive means no such curve, though single readings can be large or run the other way;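 further: potency means the concentration at half of the fitted maximal effect; plate controls were no enzyme wells and a reference inhibitor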
# HTT cytoprotect = Huntington cell model cytoprotection by ATP luminescence | PC12 HTT-Q103 induced, cytoprotection, ATP luminescence, 40 h | Potency, µM (top dose mostly 56.4 µM), for the others: cytoprotection (ATP increase), usual class: activators | hit rate 0.14% among 230,000 | AID 1471; further: potency means the concentration at half of the fitted maximal effect; % of control where 0% means no effect; nearly all actives have a fitted effect of over 45% in size
#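 Compounds added alongside 100 nM tebufenozide, which induces toxic Q103 huntingtin exon 1-GFP in stable PC12 cells; surviving cells quantified by luminescent ATP measurement. Medium: phenol red-free DMEM, 5% equine and 5% calf serum.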
# HPGD inh = inhibitors of human 15-hydroxyprostaglandin dehydrogenase (HPGD). AID 894. P15428. purified HPGD, NADH fluorescence kinetic, PGE2 substrate. hit rate 4.3% among 150,000. Potency, µM, without a hit: at the highest dose activity change, negative = inhibition, usual class: inhibitors; active means well fitted inhibition curve with a large enough effect, not every such curve was filed as active; inconclusive means small, poorly fitted or top-dose-only effect, or another doubt; inactive means no such curve, though single readings can be large or run the other way; further: potency means the concentration at half of the fitted maximal effect; on the % scale 0 is the no-effect control and ±100 the full control effect
#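 20 nM HPGD preincubated 15 min at room temperature with compound in 50 mM Tris-HCl pH 8, 0.01% Tween 20. Started with 1 mM NAD+ and 30 uM prostaglandin E2; NADH fluorescence (360/450 nm) read 5 times over 30-s intervals, last minus first.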
# * marks the source's active call; other numbers are inactive results; ? = inconclusive; · = no result shown; [ ] = dose if it differs, or a comment. Unless noted, the call rests on the fitted dose curve; in most records, active means well fitted curve in the direction sought with a large enough effect; inconclusive means small, poorly fitted or top-dose-only effect, or another doubt; inactive means no such curve, though single readings can be large; an effect the other way counts as inactive or inconclusive.
SMILES,PNC assembly inh,HTT aggregate,GoLoco inh red,ALDH1A1 block,HTT cytoprotect,HPGD inh
COc1cc(NC(=O)c2n[nH]c(=O)c3ccccc23)cc(OC)c1,·,5%[9.22 µM],6%,·,16%[10 µM],·
N#Cc1c(NC(=O)CSc2ncn[nH]2)sc2c1CCCCC2,-117*,-31%,-3%,?,-34%,-7%
Oc1ccc(Br)cc1-c1nc2cnccn2c1NC1CCCCC1,-25,?,-9%,?,-41%,1%
CCNc1ccc2noc3c2c1C(=O)c1ccccc1-3,-100*,-24%,4µM*,-7%,27%[10 µM],-18%
CC(C)NC(=O)CSCc1c(F)cccc1Cl,-7,0%,1%,?,8%[10 µM],16µM*
CCOC(=O)c1cccc(NC(=O)CSc2nnc(-c3ccoc3C)n2CCOC)c1,?,10%,2%,20µM*,-22%[10 µM],-14%
CCC(C)NC(=O)c1n[nH]c(=O)c2ccccc12 (stereo not given),-100*,?,-13%,0%,-8%,3%
Cc1c(C(=O)N2CCc3ccccc32)cnn1C,?,9%,-13%,7%,·,-6%
O=c1c2ccccc2sc2c(CO)ccc(NCCN3CCCCC3)c12,·,·,3%[14.2 µM],12%[13.5 µM],-81%[10 µM],-14%
COC(=O)c1c(NC(=O)CSc2ncnc3[nH]ncc23)sc2c1CCC2,·,16%,6%,14µM*,-18%,·
CCCCN1/C(=C/c2ccc3ccccc3[n+]2CC)Sc2ccccc21,·,2.5µM*,84%,?,-59%[10 µM],·
N#Cc1c(NC(=O)CSc2nnnn2C2CCCC2)sc2c1CCCC2,-2,-6%,-1%,3.5µM*,16%[1.9 µM],-21%
CN(C)S(=O)(=O)c1cccc(C(=O)C2=C3SC=C(c4ccccc4)N3CC2)c1,-20,10%,101%,2µM*,-19%[10 µM],-25%
COc1cccc(CNC(=O)C23CN(Cc4ccccc4)CC2C(c2ccc([N+](=O)[O-])cc2)=NO3)c1 (stereo not given),62,3%,1%,?,-2%,-8%
CCN(CC)S(=O)(=O)c1ccc2c3c(cccc13)C(=O)N2,7,1.6µM*,5%,?,-5%,?
CCOc1ccc(C(=O)NCC(=O)OCc2cc(C(C)=O)ccc2OC)cc1,?,?,4%,3.5µM*,31%[10 µM],-6%
O=C(Nc1nnc(SCc2c(Cl)cccc2Cl)s1)C1CC(=O)N(c2ccc3c(c2)OCCO3)C1 (stereo not given),·,14%,17%,3.5µM*,1%[10 µM],·
Cc1cccc(OCCCC(=O)NC(C)C)c1,-80*,13%,3%,3%,3%,-14%
CCOC(=O)Cc1csc(NS(=O)(=O)c2ccc(C(F)(F)F)cc2)n1,·,15%[9.22 µM],-2%,-1%,21%[10 µM],·
CCOCCCNC(=O)C1CCC(CNS(=O)(=O)c2ccc(Cl)cc2)CC1 (stereo not given),-25,1%,0%,?,-2%[10 µM],-27%
Cc1ccccc1N=C/C=C1/C=C(c2ccccc2)OC(C)(C)O1,-10,-29%,75%,2.2µM*,32%[10 µM],-19%
Cc1cccc(CSc2nc3c(c(-c4cccs4)c2C#N)CN(C)CC3)c1,-25,-14%,8%,?,·,-5%
c1ccc(CNc2nc(-c3ccc4c(c3)OCO4)nc3ccccc23)cc1,·,·,6%,?,-155%,·
CC1(C)CC(=O)C(C=Nc2ccc3c(c2)OCO3)=C(O)C1,?,?,4%,13µM*,-31%,-23%
Cc1cc(C)cc(OCc2ccc(C(=O)O)o2)c1,?,-3%,-2%,11%,7%,-3%
O=C(O)c1ccccc1SC1CC(=O)N(C2CCCCC2)C1=O (stereo not given),40,0%,-18%,0.63µM*,-3%[10 µM],-8%
O=C(C1CCCN(S(=O)(=O)c2cnc[nH]2)C1)N1CCN(c2ccc(Cl)cc2)CC1 (stereo not given),-24,?,-5%,-7%,-8%,-9%
